Active and inactive are the calls of the source.
Tests used:
[1] = test system: Human papillomavirus type 1a protein E7 (residues 44-93); assay: HPV1a E7 fragment binders on microarrays, primary screen, biochemical, small-molecule microarray, residues 44-93, 635 nm fluorescence (AID 1108); conditions: small-molecule microarray binding, fluorescence 635 nm; higher = more signal;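 further: E7 fragment applied at 1 µg/mL in TBST for 1 h at 4 C; score combines spot fluorescence with its signal to noise ratio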
[2] = modulators of HCV replicon luciferase signal, primary screen, HCV replication inhibitor project, Huh7 cells, luciferase reporter (AID 1109); conditions: 48 h, higher = more signal;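 further: huh7 hepatoma cells harbouring a luciferase neomycin HCV replicon reporter; luciferase luminescence as measure of HCV replicon replication; test concentration not given here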
[3] = target: Left-right determination factor 2 (Homo sapiens) (UniProt O00292); assay: LEFTY2 binders on small-molecule microarrays, primary screen, biochemical, small-molecule microarray, 635 nm fluorescence scan (AID 1110); conditions: LEFTY2 binding, higher = more signal
[4] = target: Calmodulin-1 (Homo sapiens) (UniProt P0DP23); assay: CALM1 binders on microarrays, EGTA buffer, profiling panel, biochemical, small-molecule microarray, Cy5-labelled CALM1 (AID 1111); conditions: Cy5-CALM1 binding fluorescence, higher = more signal;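 further: labelled calmodulin applied in Tris saline Tween buffer holding calcium plus EGTA and DTT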
[5] = target: Calmodulin-1 (Homo sapiens) (UniProt P0DP23); assay: calcium-bound CALM1 binders on microarrays, profiling panel, artefact control for SMM control-protein annotation, biochemical, small-molecule microarray, Cy5-labelled CALM1, plus calcium (AID 1112); conditions: Cy5-CALM1 binding fluorescence, higher = more signal;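 further: score merges spot fluorescence with signal to noise from triplicate slides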
[6] = small-molecule microarray binders of probe aWnt5a, primary screen, biochemical, biotinylated probe, 635/667 nm fluorescence (AID 1113); conditions: higher = more signal;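 further: score merges 667 nm fluorescence intensity with signal-to-noise per printed feature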
[7] = small-molecule microarray binders of probe aShh, primary screen, biochemical, biotinylated probe, 635/667 nm fluorescence (AID 1114); conditions: higher = more signal;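 further: probe is biotin-labelled aShh protein from a stem cell growth factor screen; measures binding of labelled protein to compounds printed on the slide; score merges feature fluorescence at 667 nm with signal-to-noise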
[8] = small-molecule microarray binders of probe aNog, primary screen, biochemical, biotinylated probe, 635/667 nm fluorescence (AID 1115); conditions: higher = more signal;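 further: probe is biotinylated aNog protein used at 0.15 µg/mL for 1 h at 4 C; z-score combines 667 nm fluorescence of each spot with its signal to noise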
[9] = target: Torsin-1A-interacting protein 1 (Homo sapiens) (UniProt Q5JTV8); assay: LAP1 binders from COS7 cell lysate, primary screen, small-molecule microarray, 635/667 nm fluorescence (AID 1116); conditions: COS7-hLAP1 lysate binding, 635 nm fluorescence, higher = more signal
[10] = target: Alpha-bungarotoxin (Bungarus multicinctus) (UniProt P60615); assay: alpha-bungarotoxin binders on microarray, profiling panel, artefact control for SMM control protein annotation, biochemical, small-molecule microarray, Alexa647 label, 635/667 nm fluorescence (AID 1117); conditions: alpha-BTX-A647 binding fluorescence, higher = more signal
[11] = target: Albumin (Bos taurus) (UniProt P02769); assay: bovine serum albumin binders on microarray, profiling panel, artefact control for SMM control protein annotation, biochemical, small-molecule microarray, Alexa647 label, 635/667 nm fluorescence (AID 1118); conditions: BSA-A647 binding, fluorescence 635 nm, higher = more signal;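 further: score merges 667 nm emission intensity and signal-to-noise per printed compound spot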
[12] = small-molecule microarray binders of probe aXIP, primary screen, biochemical, NeuroSMM set, 635/667 nm fluorescence (AID 1119); conditions: higher = more signal, called active from +8 up or from −8 down;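 further: probe is the protein aXip251-270 applied at 1 µg/mL to compound-printed slides; binding of probe to printed compounds measured as 667 nm fluorescence plus signal to noise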
[13] = small-molecule binders of probe aNOTCH3, primary screen, biochemical, small-molecule microarray, 635/667 nm fluorescence (AID 1120); conditions: higher = more signal;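 further: probe is a biotin-tagged antibody raised against NOTCH3 rather than NOTCH3 protein; score merges spot fluorescence near 667 nm with spot signal to noise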
[14] = small-molecule binders of probe aNOTCH2, primary screen, biochemical, small-molecule microarray, 635/667 nm fluorescence (AID 1121); conditions: higher = more signal;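 further: score merges feature fluorescence read at 667 nm with its signal to noise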
[15] = target: Carbonic anhydrase 2 (Homo sapiens) (UniProt P00918); assay: CAII small-molecule binders, profiling panel, biochemical, small-molecule microarray, Alexa647-labelled CAII (AID 1122); conditions: CAII-A647 binding fluorescence, higher = more signal
[16] = COS7 lysate on small-molecule microarray, probe aHis, 635 nm (AID 1123); conditions: COS7 cell lysate, fluorescence, higher = more signal;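 further: z-score combines 667nm fluorescence intensity with signal-to-noise per printed compound spot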
[17] = compound binding in COS7 lysate, probe aLAP1, primary screen, cell lysate, small-molecule microarray (AID 1124); conditions: probe aLAP1, fluorescence, higher = more signal;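 further: lysate comes from COS7 cells expressing LAP1 and is applied at 0.3 µg/mL; score merges spot fluorescence near 667 nm with signal-to-noise over triplicate slides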
[18] = test system: Sam68 (KHDRBS1); assay: Sam68 small-molecule binders, primary screen, biochemical, small-molecule microarray, 635 nm fluorescence (AID 1125); conditions: small-molecule microarray binding, higher = more signal;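 further: score merges 667 nm channel intensity with signal to noise over triplicate slides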
[19] = test system: Chordin-like protein 2 (CHRDL2); assay: CHRDL2 small-molecule binders, primary screen, biochemical, small-molecule microarray, 635 nm fluorescence (AID 1126); conditions: small-molecule microarray binding, fluorescence 635 nm; higher = more signal;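 further: printed compound slides probed with Chrdl2 protein at 4 µg/mL for 1 h at 4 C; score merges 667 nm emission intensity with signal to noise over three replicate slides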
[20] = target: Concanavalin-A (Canavalia ensiformis) (UniProt P02866); assay: ConA small-molecule binders, primary screen, artefact control for SMM control protein annotation, biochemical, small-molecule microarray, Alexa647 label, 635 nm (AID 1127); conditions: ConA-A647 binding fluorescence, higher = more signal;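 further: z combines 667 nm emission intensity with signal-to-noise across three replicate slides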
Chain of Concanavalin-A (Canavalia ensiformis) (P02866 whole entry, looked up): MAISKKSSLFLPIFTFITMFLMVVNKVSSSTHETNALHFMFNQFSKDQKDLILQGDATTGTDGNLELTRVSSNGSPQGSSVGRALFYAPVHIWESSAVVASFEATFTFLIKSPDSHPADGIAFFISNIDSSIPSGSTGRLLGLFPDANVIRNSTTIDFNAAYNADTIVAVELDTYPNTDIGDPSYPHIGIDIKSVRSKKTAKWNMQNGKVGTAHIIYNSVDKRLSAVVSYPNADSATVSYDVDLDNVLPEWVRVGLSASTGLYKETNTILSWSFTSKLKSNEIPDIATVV

Chain of Left-right determination factor 2 (Homo sapiens) (O00292 whole entry, looked up): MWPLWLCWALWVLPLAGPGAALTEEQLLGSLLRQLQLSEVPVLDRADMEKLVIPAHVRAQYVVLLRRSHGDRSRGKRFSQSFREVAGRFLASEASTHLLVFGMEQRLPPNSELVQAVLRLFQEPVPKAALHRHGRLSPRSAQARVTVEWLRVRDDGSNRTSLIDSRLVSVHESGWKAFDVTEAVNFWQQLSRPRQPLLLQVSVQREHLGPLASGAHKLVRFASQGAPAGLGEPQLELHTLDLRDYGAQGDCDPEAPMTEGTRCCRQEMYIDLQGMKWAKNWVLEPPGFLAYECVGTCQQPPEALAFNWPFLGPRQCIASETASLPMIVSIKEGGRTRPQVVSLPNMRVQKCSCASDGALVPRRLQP
Chain of Torsin-1A-interacting protein 1 (Homo sapiens) (Q5JTV8 whole entry, looked up): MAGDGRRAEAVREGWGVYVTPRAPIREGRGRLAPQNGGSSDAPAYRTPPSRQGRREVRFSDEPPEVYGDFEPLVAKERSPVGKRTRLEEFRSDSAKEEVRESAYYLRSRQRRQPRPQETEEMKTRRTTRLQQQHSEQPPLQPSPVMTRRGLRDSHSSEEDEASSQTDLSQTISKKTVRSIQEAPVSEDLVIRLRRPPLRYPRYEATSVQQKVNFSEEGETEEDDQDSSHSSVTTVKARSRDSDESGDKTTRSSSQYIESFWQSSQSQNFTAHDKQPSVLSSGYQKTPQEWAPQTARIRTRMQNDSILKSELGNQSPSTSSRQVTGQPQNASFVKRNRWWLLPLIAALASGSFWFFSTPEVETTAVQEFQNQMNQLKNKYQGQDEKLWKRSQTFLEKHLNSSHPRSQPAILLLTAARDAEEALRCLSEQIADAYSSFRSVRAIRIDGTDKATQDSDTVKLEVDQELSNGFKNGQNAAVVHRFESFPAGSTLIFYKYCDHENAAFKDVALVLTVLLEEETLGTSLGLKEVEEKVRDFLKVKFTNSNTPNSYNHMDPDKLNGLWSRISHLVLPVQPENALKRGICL
Chain of Alpha-bungarotoxin (Bungarus multicinctus) (P60615 whole entry, looked up): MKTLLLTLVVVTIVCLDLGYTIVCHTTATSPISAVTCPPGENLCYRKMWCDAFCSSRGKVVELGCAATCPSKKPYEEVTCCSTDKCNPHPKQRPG
Chain of Albumin (Bos taurus) (P02769 whole entry, looked up): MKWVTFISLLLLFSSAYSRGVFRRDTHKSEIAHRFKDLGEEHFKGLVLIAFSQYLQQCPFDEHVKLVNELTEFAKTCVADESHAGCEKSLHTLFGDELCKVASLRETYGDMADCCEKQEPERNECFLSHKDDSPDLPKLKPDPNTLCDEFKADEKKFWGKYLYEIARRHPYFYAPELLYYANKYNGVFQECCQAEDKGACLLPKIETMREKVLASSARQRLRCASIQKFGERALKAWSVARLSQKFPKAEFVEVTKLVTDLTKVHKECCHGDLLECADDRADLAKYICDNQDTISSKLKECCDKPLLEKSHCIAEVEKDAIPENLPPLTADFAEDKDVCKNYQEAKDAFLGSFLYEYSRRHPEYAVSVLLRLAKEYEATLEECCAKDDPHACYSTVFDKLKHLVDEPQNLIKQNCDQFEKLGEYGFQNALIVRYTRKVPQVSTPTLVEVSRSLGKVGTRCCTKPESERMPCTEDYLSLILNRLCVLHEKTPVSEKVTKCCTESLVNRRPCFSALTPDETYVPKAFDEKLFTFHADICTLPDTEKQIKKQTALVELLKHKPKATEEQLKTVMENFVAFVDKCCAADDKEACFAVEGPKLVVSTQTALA

Row | Compound | composite z-score [1] | z-score [2] | composite z-score [3] | composite z-score [4] | composite z-score [5] | composite z-score [6] | composite z-score [7] | composite z-score [8] | composite z-score [9] | composite z-score [10] | composite z-score [11] | composite Z-score [12] | composite z-score [13] | composite z-score [14] | composite z-score [15] | composite z-score [16] | composite z-score [17] | composite z-score [18] | composite z-score [19] | composite z-score [20]
1 | COc1ccc([Si](C)(C)[C@@H]2[C@@H](CC(=O)N(CCO)Cc3ccccc3)O[C@]3(C(=O)N(Cc4ccc(N5C(=O)c6cccc7cccc5c67)cc4)c4ccccc43)[C@H]2C)cc1 | 0.749 | -4.47 | 0.495 | 0.553 | 0.822 | -0.124 | 0.0725 | 0.189 | 0.762 | 2.24 | -0.806 | 0.267 (inactive) | 0.0496 | -0.126 | 0.283 | 1.12 | 0.284 | 0.956 | 0.307 | 1.12
2 | CC(C)(C)OC(=O)CC[C@@]1(C(=O)NCCN2CCOCC2)N=C(c2ccc(OCCCO)cc2)O[C@@H]1c1ccccc1CN=[N+]=[N-] | 1.02 | -0.0116 | -0.345 | 1.98 | -0.0256 | 0.0219 | -0.324 | -0.481 | 0.462 | 0.519 | 0.812 | 2.03 (inactive) | 0.0488 | -0.112 | 0.245 | 1.17 | 0.59 | 0.696 | -0.743 | 1.08
3 | C=C1C(=O)C=C2CN(C(=O)c3ccccc3)[C@@](Cc3ccc(OC)cc3)(C(=O)OC)[C@@H]12 | 1.43 | -2.72 | -0.135 | 2.16 | 0.311 | 0.164 | 0.232 | 2.04 | 1.04 | 1.2 | 1.07 | 0.579 (inactive) | 0.711 | 0.11 | 0.523 | 3.32 | 0.471 | 1.3 | -0.639 | 1.14
4 | CC(C)C[C@H]1NC(=O)C([C@@H](C)OCc2ccccc2)NC(=O)[C@@]23C(=O)N[C@@H](Cc4ccccc4)C2[C@H](C)[C@@]2(C)O[C@H]2C3/C=C/C/C=C\CNC1=O (stereo not given in full) | 0.566 | -2.23 | 0.905 | 0.216 | -0.389 | -0.118 | -0.0553 | 0.746 | 0.174 | 0.888 | 0.616 | 0.0578 (inactive) | 0.2 | -0.0148 | 0.412 | 1.51 | 0.653 | 1.3 | 0.736 | 0.234
5 | Cc1ccc(S[C@]2(C(=O)NCCCN(C)C)CC(=O)N(C3Cc4ccccc4C3)[C@@H]2c2ccc(CO)cc2I)cc1 | 0.257 | -2.83 | -1.11 | 0.0811 | -0.358 | 0.0792 | 0.207 | -0.291 | 0.157 | 0.651 | 0.827 | 0.42 (inactive) | -0.0569 | -0.18 | 0.715 | 0.83 | -0.312 | 0.125 | -0.745 | 0.441
6 | CCCCCCc1nc(-c2ccc(-c3ccc(Cl)c(Cl)c3)o2)cc2c1[Si](C(C)C)(C(C)C)OC2 | -0.474 | -0.967 | -0.924 | -0.444 | 0.742 | -0.174 | -0.372 | -0.278 | -0.875 | -0.782 | 0.521 | -0.935 (inactive) | -0.261 | -0.156 | -0.216 | 0.445 | -0.389 | -0.248 | -0.834 | -0.48
7 | C#CCN1[C@@H](Cc2ccccc2)C(=O)O[C@H](Cc2ccccc2)[C@@H]1/C=C/C1CC1 | 0.805 | -2.28 | 0.137 | -0.63 | -0.717 | -0.118 | -0.0337 | -0.196 | 0.436 | 0.456 | -0.215 | 0.196 (inactive) | 0.0999 | -0.126 | 0.486 | 0.92 | -0.103 | 0.713 | 0.646 | -0.741
8 | COCCOC(=O)N1C(=O)[C@@]2(c3cc(C#CCCO)ccc31)[C@H](c1ccccc1OCCO)N1[C@H](c3ccccc3)[C@H](c3ccccc3)OC(=O)[C@H]1[C@@H]2C(N)=O | 1.41 | -1.64 | 0.416 | 1.25 | -0.0732 | 0.002 | 0.0204 | -0.467 | 0.606 | 1.23 | -0.0956 | -0.0135 (inactive) | -0.0054 | -0.118 | 0.578 | 1.89 | 0.128 | 1.3 | 0.0193 | 1.05
9 | COCCCNC(=O)[C@@]1(Sc2ccc(C)cc2)CC(=O)N(Cc2ccccc2C(F)(F)F)[C@@H]1c1ccc(CO)cc1I | -0.779 | -0.817 | -1.47 | -0.376 | 1.04 | -0.139 | -0.0769 | 0.595 | -0.181 | -1.2 | 0.474 | -1.08 (inactive) | -0.402 | -0.121 | 0.175 | 1.08 | 0.295 | 0.188 | -1.51 | -0.89
10 | C=CCOC(=O)[C@H]1[C@@H]2C(=O)O[C@@H](c3ccccc3)[C@@H](c3ccccc3)N2[C@@H](c2ccc(OCCOC(=O)[C@@H]3C[C@@H]4C(=O)N[C@@H](CCCCNC(C)=O)C(=O)N4[C@@H]3c3cccc(OCCO)c3)cc2)[C@]12C(=O)Nc1ccccc12 | 0.843 | -1.48 | 0.781 | 0.258 | 0.121 | -0.124 | 0.147 | 0.254 | 0.439 | -0.0506 | -0.623 | 1.36 (inactive) | 0.116 | -0.0704 | 0.501 | 2.07 | 0.352 | 1.29 | 0.751 | 1.2
11 | CCCN1C(=O)[C@]2(CCC(=O)OC(C)(C)C)N=C(c3ccc(OCCCO)cc3)O[C@@H]2c2ccccc21 | 1.17 | -2.87 | -0.399 | -0.0977 | -0.148 | -0.124 | 0.0469 | 0.175 | 3.34 | 0.28 | 0.151 | -0.12 (inactive) | -0.0044 | -0.0732 | 0.2 | 1.42 | 0.651 | 0.8 | 0.405 | 1.03
12 | CN(C)CCCCNC(=O)[C@H]1C[C@H]2C(=O)N3CCC[C@H]3C(=O)N2[C@H]1c1cccc(OCCO)c1 | 1.4 | -0.0955 | -0.35 | 0.915 | 0.836 | -0.144 | 0.134 | 1.14 | 0.495 | 1.43 | -0.115 | 1.68 (inactive) | 0.234 | -0.117 | 0.519 | 1.12 | 0.392 | 1.04 | -0.52 | 0.794
